Nine compounds from PubChem BioAssay (NCI) can be followed below.

Common to all, as to experiment: NCI-60 one-dose screen, 48 h (100 = growth as untreated, 0 = no growth, -100 = all killed)
The test system of one assay is RPMI-8226 leukemia. To be noted: 10 µM unless noted.
The subject of the next assay is OVCAR-8 ovarian. As to conditions: 10 µM unless noted.
A further assay relates to OVCAR-5 ovarian. To be noted: 10 µM unless noted.
The test system of the next assay is OVCAR-4 ovarian. To be noted: 10 µM unless noted.
The next assay has as its system SK-OV-3 ovarian. As to conditions: 10 µM unless noted.
In the next assay the test system is IGROV1 ovarian. As to conditions: 10 µM unless noted.
A further assay concerns OVCAR-3 ovarian. To be noted: 10 µM unless noted.
In a further assay the test system is HS 578T breast. As to conditions: 10 µM unless noted.
The test system of a further assay is NCI/ADR-RES ovarian. To be noted: 10 µM unless noted.
Another assay concerns T-47D breast. As to conditions: 10 µM unless noted.
For another assay, the system named is BT-549 breast. To be noted: 10 µM unless noted.
A further assay relates to MDA-MB-435 melanoma. As to conditions: 10 µM unless noted.
In the next assay the test system is SW-620 colon. As to conditions: 10 µM unless noted.
In a further assay the test system is MCF7 breast. To be noted: 10 µM.
The next assay deals with HCT-116 colon. To be noted: 10 µM unless noted.
In another assay the test system is HCC-2998 colon. To be noted: 10 µM unless noted.
The next assay relates to KM12 colon. As to conditions: 10 µM unless noted.

Compounds without any hit were thinned out: in the full panel of roughly 83,000, 20% have a hit.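 Method: cells in 96-well plates; compound added at one concentration; 48 h incubation; percent growth measured; values under 10 scored active.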 A number with no mark means an inactive call. Calls of active or inactive are those of the source.

With `Cc1c(C(=O)OCCO)cc(-c2ccc(Cl)cc2)n1-c1ccc(Cl)cc1Cl`, the growth with RPMI-8226 leukemia is 84.9%; with OVCAR-8 ovarian, 83.8%; in the assay on OVCAR-5 ovarian, 84.1%; with OVCAR-4 ovarian it was 97.3%; with SK-OV-3 ovarian it was 72.7%; with IGROV1 ovarian it was 90.2%. In addition, the growth is 91.9% with OVCAR-3 ovarian; 81.3% in the assay on HS 578T breast; 77.1% in the assay with NCI/ADR-RES ovarian; 62% with T-47D breast; 92.8% in the assay on BT-549 breast; 4.72% (active) in the assay on MDA-MB-435 melanoma. Further, the growth in the assay on SW-620 colon is 67.3%; in the assay on MCF7 breast, 44.3%; in the assay with HCT-116 colon, 60.3%; with HCC-2998 colon, 100%; with KM12 colon it was 52.4%.
As to `COc1ccc(CCN2C(=O)CCSC2=S)cc1`, the growth was 8.09% (active) in the assay on RPMI-8226 leukemia; 63.7% with OVCAR-8 ovarian; 98.1% in the assay on OVCAR-5 ovarian; 74.8% in the assay with OVCAR-4 ovarian; 102% with SK-OV-3 ovarian; 41.7% in the assay on IGROV1 ovarian. Besides, the growth in the assay on OVCAR-3 ovarian is 9.45% (active); in the assay with HS 578T breast, 87.7%; in the assay on NCI/ADR-RES ovarian it was 71.7%; in the assay on T-47D breast it was 62%; in the assay with BT-549 breast, 96.3%; in the assay with MDA-MB-435 melanoma, 4.04% (active). In addition, the growth in the assay with SW-620 colon is 21.9%; with MCF7 breast, 16.2%; in the assay on HCT-116 colon, 17.1%; in the assay with HCC-2998 colon, 106%; in the assay on KM12 colon, 0.314% (active).
With `COc1ccc(-c2c(-c3ccc(OC)c(O)c3)cnc3ncnn23)cc1`, the growth was 108% in the assay with RPMI-8226 leukemia; 101% in the assay on OVCAR-8 ovarian; 103% in the assay with OVCAR-5 ovarian; 104% in the assay with OVCAR-4 ovarian; 110% with SK-OV-3 ovarian; 110% in the assay with IGROV1 ovarian. In addition, the growth with OVCAR-3 ovarian was 112%; with HS 578T breast, 104%; in the assay on NCI/ADR-RES ovarian it was 102%; in the assay on T-47D breast it was 103%; in the assay with BT-549 breast, 102%; in the assay on MDA-MB-435 melanoma, 108%. The growth in the assay with SW-620 colon is 99.1%; with MCF7 breast, 95.2%; in the assay on HCT-116 colon, 98%; in the assay on HCC-2998 colon, 109%; in the assay with KM12 colon, 102%.
Consider `COc1ccc(-n2c(C(O)c3ccccc3)nn(CN3CCOCC3)c2=S)cc1` (stereo not drawn), for which the growth in the assay on RPMI-8226 leukemia is 88.9%; with OVCAR-8 ovarian, 107%; in the assay on OVCAR-5 ovarian, 101%; in the assay with OVCAR-4 ovarian, 96.1%; with SK-OV-3 ovarian, 101%; with IGROV1 ovarian, 96.6%. In addition, the growth is 124% in the assay with OVCAR-3 ovarian; 93.3% in the assay with HS 578T breast; 107% in the assay with NCI/ADR-RES ovarian; 90.4% with T-47D breast; 108% in the assay on BT-549 breast; 106% in the assay with MDA-MB-435 melanoma. The growth in the assay on SW-620 colon is 87%; in the assay with MCF7 breast, 105%; with HCT-116 colon, 105%; in the assay with HCC-2998 colon, 106%; in the assay with KM12 colon it was 99.8%.
In the case of `CN(C)CCNc1cc(-c2ccccc2)nc2ccccc12`, the growth in the assay on RPMI-8226 leukemia was -8.18% (active); with OVCAR-8 ovarian it was -34.4% (active); in the assay with OVCAR-5 ovarian, -39.7% (active); with OVCAR-4 ovarian, -25% (active); in the assay with SK-OV-3 ovarian, 36.4%; in the assay on IGROV1 ovarian it was -64% (active). Further, the growth with OVCAR-3 ovarian is -92.5% (active); in the assay with HS 578T breast, 11.1%; in the assay with NCI/ADR-RES ovarian it was -1.85% (active); in the assay on T-47D breast, -5.18% (active); in the assay on BT-549 breast, -77.8% (active); in the assay on MDA-MB-435 melanoma, -55.1% (active). In addition, the growth in the assay on SW-620 colon was -79.8% (active); with MCF7 breast, -24.6% (active); in the assay on HCT-116 colon, -71.4% (active); in the assay on HCC-2998 colon it was -81.4% (active); with KM12 colon, -23.8% (active).
For `COc1ccc(CN2CCCC(C(=O)c3ccc(C(F)(F)F)cc3)C2)c(O)c1` (stereo not drawn), the growth in the assay with RPMI-8226 leukemia was 11.8%; in the assay with OVCAR-8 ovarian, 17%; with OVCAR-5 ovarian, 55%; with OVCAR-4 ovarian it was 45.4%; in the assay with SK-OV-3 ovarian, 26.1%; in the assay on IGROV1 ovarian, 47.5%. The growth was 7.49% (active) with OVCAR-3 ovarian; 25.8% in the assay on HS 578T breast; 9.17% (active) in the assay on NCI/ADR-RES ovarian; 26.1% in the assay on T-47D breast; 25.7% with BT-549 breast; -48.9% (active) in the assay with MDA-MB-435 melanoma. Besides, the growth in the assay on SW-620 colon was 13.4%; with MCF7 breast it was 10.9%; in the assay with HCT-116 colon it was 15.9%; in the assay with HCC-2998 colon it was 31.8%; in the assay with KM12 colon, 18.5%.
For `O=S(=O)(c1ccccc1)n1cc2c(c1-c1ccccc1)CCc1sc(Nc3ccccc3)nc1-2`, the growth is 67.7% in the assay on RPMI-8226 leukemia; 79.8% with OVCAR-8 ovarian; 94.4% with OVCAR-5 ovarian; 75.2% in the assay with OVCAR-4 ovarian; 99.7% in the assay with SK-OV-3 ovarian; 115% in the assay with IGROV1 ovarian. Besides, the growth with OVCAR-3 ovarian was 72.5%; with HS 578T breast, 98.3%; with NCI/ADR-RES ovarian, 76.8%; in the assay with T-47D breast it was 64.1%; in the assay with BT-549 breast, 103%; in the assay on MDA-MB-435 melanoma it was 88%. Further, the growth with SW-620 colon is 94.4%; in the assay with MCF7 breast it was 72.9%; with HCT-116 colon, 83.3%; in the assay with HCC-2998 colon, 110%; in the assay with KM12 colon, 82.7%.
On to `COc1ccc(-c2nsc3c2NC(=O)CC3c2ccc3c(c2)OCCO3)cc1` (stereo not drawn), for which the growth in the assay with RPMI-8226 leukemia is 31.5%; in the assay with OVCAR-8 ovarian it was 35.3%; with OVCAR-5 ovarian, 37.5%; in the assay with OVCAR-4 ovarian, 36.9%; in the assay on SK-OV-3 ovarian it was 3.12% (active); in the assay on IGROV1 ovarian it was 49%. In addition, the growth in the assay on OVCAR-3 ovarian is -38.6% (active); in the assay with HS 578T breast, 28.4%; with NCI/ADR-RES ovarian it was 21%; with T-47D breast, 50.2%; with BT-549 breast it was 27.8%; in the assay with MDA-MB-435 melanoma, -46.6% (active). Moreover, the growth in the assay on SW-620 colon was 35.7%; in the assay with MCF7 breast, 24.7%; in the assay on HCT-116 colon, 12.7%; in the assay on HCC-2998 colon it was 33.5%; in the assay on KM12 colon, 20.6%.
Consider `CN(O)c1nc(N(C)O)nc(N2CCOCC2)n1`, for which the growth is 36.8% in the assay with RPMI-8226 leukemia; 33.8% in the assay with OVCAR-8 ovarian; 68.9% with OVCAR-5 ovarian; 1.09% (active) in the assay with OVCAR-4 ovarian; 8.47% (active) in the assay with SK-OV-3 ovarian; 20.1% in the assay on IGROV1 ovarian. In addition, the growth in the assay with OVCAR-3 ovarian was 5.41% (active); in the assay with HS 578T breast, 75.9%; with NCI/ADR-RES ovarian, 21.6%; in the assay with T-47D breast, 40.9%; with BT-549 breast, 60.5%; in the assay on MDA-MB-435 melanoma, 42.5%. In addition, the growth in the assay with SW-620 colon is 52.4%; in the assay on MCF7 breast it was 15.9%; with HCT-116 colon, 12.2%; in the assay on HCC-2998 colon it was 40.5%; in the assay with KM12 colon, 45.8%.
